# Screening results (PubChem BioAssay)
# PrP UTR inh: suppresses PrP 5' UTR mRNA reporter expression | AID 488862 | cell-based PrP 5' UTR mRNA reporter, plate reader | inhibition, % (no concentration beside the values) | 340,000 tested, 0.35% active; in the data active means inhibition above about 52%; further: 0 = median of the neutral control wells
# 3CLpro inhibitor: SARS-CoV 3CLpro protease inhibition | P0C6X7 | recombinant SARS-CoV 3CLpro, quenched FRET peptide cleavage | inhibition, % at 6 µM | 290,000 tested, 0.14% active; in the data active means inhibition above about 12%
# CCHFV vOTU inh: CCHFV vOTU protease inhibition; 370,000 tested, 0.55% active; inhibition, % at 11.5 µM; Pep-AMC fluorescence; in the data active means inhibition above about 30%; further: 0% = vehicle wells with enzyme and 100% = no enzyme wells
# PrPC surface inh: cell surface PrPC inhibition, primary TR-FRET screen. P04156. TR-FRET read-out. inhibition, % at 13.8 µM. 370,000 tested, 0.43% active. AID 720596; in the data active means inhibition above about 24%; further: 0% = median of the test wells and 100% = reference compound wells
# PrPC TRFRET cf: confirmation of inhibitors of cell surface human prion protein; cell surface PrPC level, TR-FRET; inhibition, % at 13.8 µM; 1,500 tested, 65% active; shares compounds with PrPC surface inh; AID 743200; in the data active means inhibition above about 25%
# LD9 cytotox: counter-screen for PrPc inhibitors: cytotoxicity in LD9 cells | shares compounds with PrPC surface inh | luminescence viability | inhibition, % at 13.8 µM | 1,500 tested, 29% active | AID 743201; in the data active means inhibition above about 9.5%
# Numbers without * were called inactive; x = no result shown. Only some compounds are listed: those with a hit (about 1.3% of all), similar ones and a draw of the others.
SMILES,PrP UTR inh,3CLpro inhibitor,CCHFV vOTU inh,PrPC surface inh,PrPC TRFRET cf,LD9 cytotox
C/C(N)=C(/C#N)C(=O)CSc1nc2ccccc2c(=O)n1Cc1ccc(C)cc1,-5.7,-1.3,8.7,27.1*,7.4,-1.9
O=C(Nc1ccc([N+](=O)[O-])cc1)Nn1cnnc1,-12.8,-4.0,2.1,36.6*,-0.6,0.7
CC(=O)c1ccc(CCCCCCCCCC(=O)O)s1,1.1,5.6,-7.9,76.1*,68.3*,-9.6
NC(=S)NN=Cc1nccc2c(C(F)(F)C(F)(F)C(F)(F)F)cccc12,x,x,21.3,28.0*,29.4*,60.3*
Cc1ccccc1C(=O)N1CCN(c2ccc(NC(=O)c3ccc4c(c3)OCO4)cc2)CC1,16.4,1.9,-12.5,33.9*,30.3*,13.4*
COc1ccc(CCN2C(=O)NC(NS(=O)(=O)c3ccc(Cl)cc3)(C(F)(F)F)C2=O)cc1OC (stereo unspecified),-11.0,0.9,10.4,-0.5,x,x
COc1ccc(-c2ccc(SCC(=O)Nc3nccs3)nn2)cc1OC,24.4,-0.5,-21.9,29.1*,38.0*,-5.7
CCOC(=O)c1sc(NC(=O)Nc2ccccc2)cc1C,-69.9,5.7,10.2,35.2*,25.4*,21.8*
O=C(Nc1c2c(nn1-c1ccc(Cl)cc1)CS(=O)(=O)C2)c1ccc2c(c1)OCO2,x,0.0,0.6,-7.2,x,x
Cc1ccc(C(=O)Nc2nc(C(C)(C)C)cs2)s1,-65.8,0.8,14.3,43.0*,42.1*,-10.8
COc1cccc(C2C3=C(CC(C)(C)CC3=O)Nc3cc(OC)c(OC)cc32)c1 (stereo unspecified),-24.9,7.2,-34.0,0.6,x,x
O=C(Nc1cccc(Cl)c1)Nc1ccc2c(c1)OCO2,-95.3,1.6,6.2,31.5*,31.2*,-3.0
Cc1ccc(S(=O)(=O)c2ncccc2[N+](=O)[O-])cc1,-3.9,-0.3,-2.0,70.7*,54.6*,97.7*
CCc1ccccc1NC(=O)c1nnn(CC(=O)Nc2ccccc2C)c1N,-2.9,-0.1,5.2,-3.5,x,x
CCOC(=O)c1c(/N=C/c2cc(OC)cc([N+](=O)[O-])c2O)sc(C)c1C,-10.8,1.0,0.1,-0.8,x,x
CCOC(=O)CC(=O)CSc1ncnc2c1oc1ccccc12,-17.1,1.5,-8.0,57.8*,19.2,-7.3
